In PubChem BioAssay (NCATS):
Inconclusive results are not listed. Where a call stands in place of a potency, no number is given. Calls of active or inactive are those of the source. Calls come from the whole dose curve; as a rule, active = well fitted curve in the direction sought with a large enough effect; inconclusive = small, poorly fitted or top-dose-only effect, or another doubt; inactive = no such curve, though single readings can be large; an effect the other way counts as inactive or inconclusive.

Experiments:
[1] = target: Protein phosphatase 1D (Homo sapiens) (UniProt O15297); assay: RapidFire Mass Spectrometry qHTS Assay for Modulators of WT P53-Induced Phosphatase 1 (WIP1) (AID 1347424);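 note: amount of dephosphorylated VEPPL-S-QETFS peptide product formed by WIP1; series mostly up to about 63 µM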
Summary of the method: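 WIP1 (10 nM final) was preincubated 1 h at room temperature with compounds in Tris-HCl pH 7.5, 30 mM MgCl2, TCEP, EGTA, BSA; 2 uM VEPPL-pS-QETFS phosphopeptide was added for 5 min, quenched with formic acid, and dephosphorylated product quantified by RapidFire MS.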

[2] = target: Protein phosphatase 1D (Homo sapiens) (UniProt O15297); assay: Rhodamine-PBP qHTS Assay for Modulators of WT P53-Induced Phosphatase 1 (WIP1) (AID 1347425)
Summary of the method: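 Read-out: Rhodamine-PBP fluorescence (ex 525/em 598 nm) for released Pi, read each minute for 11 min after adding 10 uM VEPPL-pS-QETFS; signal taken as f1 minus pre-substrate f0. Enzyme 5 nM WIP1 with 1 hr room-temperature compound preincubation.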

Sequence of Protein phosphatase 1D (Homo sapiens) (O15297 whole entry, looked up): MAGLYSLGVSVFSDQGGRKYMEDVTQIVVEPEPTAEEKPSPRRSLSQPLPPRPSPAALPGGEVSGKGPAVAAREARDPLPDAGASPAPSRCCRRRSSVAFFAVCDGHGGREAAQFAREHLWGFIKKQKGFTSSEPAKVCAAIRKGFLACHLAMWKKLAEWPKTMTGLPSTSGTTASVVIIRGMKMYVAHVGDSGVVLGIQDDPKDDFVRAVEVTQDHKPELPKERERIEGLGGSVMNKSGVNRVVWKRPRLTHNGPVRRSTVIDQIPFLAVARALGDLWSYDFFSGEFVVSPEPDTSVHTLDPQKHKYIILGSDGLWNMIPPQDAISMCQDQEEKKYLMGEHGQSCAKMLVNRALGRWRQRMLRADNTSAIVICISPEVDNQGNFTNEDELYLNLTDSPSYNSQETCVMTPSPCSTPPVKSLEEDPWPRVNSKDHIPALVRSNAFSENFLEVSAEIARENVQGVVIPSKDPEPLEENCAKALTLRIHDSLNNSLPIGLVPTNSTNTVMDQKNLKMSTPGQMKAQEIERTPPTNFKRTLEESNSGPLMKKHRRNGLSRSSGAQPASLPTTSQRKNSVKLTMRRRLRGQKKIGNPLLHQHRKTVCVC

Row | Structure (SMILES) | Potency [1] | outcome [2]
1 | COCC(=O)N(c1c(C)cccc1C)C(C)C(=O)OC (configuration not stated) | inactive | inactive
2 | Cc1ncc2n1-c1ccc(Cl)cc1C(c1ccccc1F)=NC2 | inactive | inactive
3 | C[N+]1(CCC(C(N)=O)(c2ccccc2)c2ccccc2)CCCCC1 | inactive | inactive
4 | CNC(=O)NC(O)C(Cl)(Cl)Cl (configuration not stated) | inactive | inactive
5 | CCc1ccc(C2CCNCC2)cc1 | inactive | inactive
6 | CCOC(=O)NC(O)C(Cl)(Cl)Cl (configuration not stated) | inactive | inactive
7 | OC(c1ccccc1)(c1ccccc1)C1CCNCC1 | inactive | inactive
8 | C[C@]12C=CC(=O)C=C1CC[C@@H]1[C@@H]2CC[C@@]2(C)[C@H]1CC[C@]2(C)O | inactive | inactive
9 | CC(CC(C#N)(c1ccccc1)c1ccccc1)N(C)C (configuration not stated) | inactive | inactive
10 | Nc1ccc(N)cc1 | inactive | –
11 | COc1cc(CC#N)cc(OC)c1OC | inactive | inactive
12 | ClC1=C(Cl)C2(Cl)C(CBr)CC1(Cl)C2(Cl)Cl (configuration not stated) | inactive | inactive
13 | C[C@@H]1C[C@@H]([C@H](O)CC2CC(=O)NC(=O)C2)C(=O)[C@@H](C)C1 | inactive | inactive
14 | CCN(Cc1ccc(Cl)nc1)/C(=C/[N+](=O)[O-])NC | inactive | inactive
15 | O=C(CBr)Nc1ccc(Cl)cc1C(=O)c1ccccc1F | inactive | inactive
16 | O=C(CCl)c1ccc(Cl)cc1Cl | inactive | inactive
17 | C[C@]12CC[C@H]3[C@@H](CCC4=CC(=O)CC[C@@]43C)[C@@H]1CC[C@@H]2C(=O)O | inactive | inactive
18 | Oc1c(Br)cc(Br)cc1Br | inactive | inactive
19 | O=c1[nH]c2cc(Cl)ccc2n1C1CCNCC1 | inactive | inactive
